# In the supplement of paper PMC10849652:
# The full data set covers some 7,900 targets. This sample favours those with a hit. About 0.6% of all pairs of compound and target were hits. Values without a mark were called inactive.
# Compound: c1cn2cc(-c3ccc4cn[nH]c4c3)nc(Nc3ccc(N4CCOCC4)cc3)c2n1 [entospletinib]
# Experiment: log2 fold change, soluble protein after heating vs DMSO (PISA); higher = thermal stabilisation; K562 cells, 10 uM, 30 min; active = over 0.2 and 3.5 SD of the protein, either way, in both replicates (recomputed)
# Summary of the method: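 K562 cells at 2×10^6 cells/mL were exposed to 10 μM compound for 30 min, then aliquots were heated for 3 min across 48°C-58°C, pooled, and extracted in PBS containing 0.5% NP-40 at 4°C. The supernatant after 21,000xg for 90 min was taken as soluble protein and measured by TMTpro 16plex LC-MS/MS with channel sums equalised. Thermal stability is reported relative to control samples, with values from duplicates. Fold changes are given on a log2 scale.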
# Chain of UniProt Q9UG56 (Q9UG56 whole entry, looked up): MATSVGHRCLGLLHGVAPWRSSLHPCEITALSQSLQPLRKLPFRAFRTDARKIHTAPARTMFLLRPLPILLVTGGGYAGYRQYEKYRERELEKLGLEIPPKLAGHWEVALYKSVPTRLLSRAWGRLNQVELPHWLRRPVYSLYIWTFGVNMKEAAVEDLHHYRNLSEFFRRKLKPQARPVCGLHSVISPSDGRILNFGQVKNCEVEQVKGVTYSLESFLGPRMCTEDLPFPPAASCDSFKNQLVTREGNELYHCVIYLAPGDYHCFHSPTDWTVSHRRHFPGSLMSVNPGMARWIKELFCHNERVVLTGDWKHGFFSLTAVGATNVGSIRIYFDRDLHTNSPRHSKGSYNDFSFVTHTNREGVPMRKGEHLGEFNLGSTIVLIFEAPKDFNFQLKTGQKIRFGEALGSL
# Chain of UniProt P62333 (P62333 whole entry, looked up): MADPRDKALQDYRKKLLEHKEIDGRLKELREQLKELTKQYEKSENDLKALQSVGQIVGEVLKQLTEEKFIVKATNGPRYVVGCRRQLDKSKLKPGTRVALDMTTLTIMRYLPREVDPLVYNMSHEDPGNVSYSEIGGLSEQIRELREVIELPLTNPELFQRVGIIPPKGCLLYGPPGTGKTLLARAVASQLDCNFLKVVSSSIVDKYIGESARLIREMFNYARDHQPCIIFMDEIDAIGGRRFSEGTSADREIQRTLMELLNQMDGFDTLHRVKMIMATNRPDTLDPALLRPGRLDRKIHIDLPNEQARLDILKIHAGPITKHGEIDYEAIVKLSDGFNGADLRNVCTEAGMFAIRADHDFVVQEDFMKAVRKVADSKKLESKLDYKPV
# Chain of UniProt Q16822 (Q16822 whole entry, looked up): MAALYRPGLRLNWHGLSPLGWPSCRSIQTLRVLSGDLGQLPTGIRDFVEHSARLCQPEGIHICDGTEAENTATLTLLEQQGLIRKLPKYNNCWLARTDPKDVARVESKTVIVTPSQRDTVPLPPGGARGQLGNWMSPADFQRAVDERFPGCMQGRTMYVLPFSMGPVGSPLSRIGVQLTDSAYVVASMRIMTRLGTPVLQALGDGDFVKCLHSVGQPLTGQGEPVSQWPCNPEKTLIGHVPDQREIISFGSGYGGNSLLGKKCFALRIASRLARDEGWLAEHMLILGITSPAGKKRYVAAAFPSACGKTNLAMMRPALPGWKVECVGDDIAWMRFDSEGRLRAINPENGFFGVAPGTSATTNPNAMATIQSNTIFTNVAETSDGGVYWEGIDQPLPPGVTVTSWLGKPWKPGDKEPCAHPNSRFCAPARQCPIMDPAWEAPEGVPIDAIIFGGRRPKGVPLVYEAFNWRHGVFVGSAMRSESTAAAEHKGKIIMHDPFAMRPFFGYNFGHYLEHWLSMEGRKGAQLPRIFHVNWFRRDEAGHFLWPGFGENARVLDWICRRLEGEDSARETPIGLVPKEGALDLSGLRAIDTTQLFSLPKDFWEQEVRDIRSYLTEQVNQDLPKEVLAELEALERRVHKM
# Chain of UniProt P60484 (P60484 whole entry, looked up): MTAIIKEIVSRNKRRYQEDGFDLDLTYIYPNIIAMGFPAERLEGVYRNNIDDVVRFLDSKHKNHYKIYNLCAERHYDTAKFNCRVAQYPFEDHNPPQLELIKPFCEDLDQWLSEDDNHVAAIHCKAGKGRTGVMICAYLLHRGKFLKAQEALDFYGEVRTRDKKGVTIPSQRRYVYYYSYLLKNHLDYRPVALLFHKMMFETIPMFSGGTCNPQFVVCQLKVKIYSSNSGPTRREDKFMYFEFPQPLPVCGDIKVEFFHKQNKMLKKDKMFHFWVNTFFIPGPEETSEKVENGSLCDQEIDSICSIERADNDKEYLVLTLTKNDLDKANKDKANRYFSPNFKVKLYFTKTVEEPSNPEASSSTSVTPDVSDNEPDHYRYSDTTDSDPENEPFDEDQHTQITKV
# Chain of UniProt P62191 (P62191 whole entry, looked up): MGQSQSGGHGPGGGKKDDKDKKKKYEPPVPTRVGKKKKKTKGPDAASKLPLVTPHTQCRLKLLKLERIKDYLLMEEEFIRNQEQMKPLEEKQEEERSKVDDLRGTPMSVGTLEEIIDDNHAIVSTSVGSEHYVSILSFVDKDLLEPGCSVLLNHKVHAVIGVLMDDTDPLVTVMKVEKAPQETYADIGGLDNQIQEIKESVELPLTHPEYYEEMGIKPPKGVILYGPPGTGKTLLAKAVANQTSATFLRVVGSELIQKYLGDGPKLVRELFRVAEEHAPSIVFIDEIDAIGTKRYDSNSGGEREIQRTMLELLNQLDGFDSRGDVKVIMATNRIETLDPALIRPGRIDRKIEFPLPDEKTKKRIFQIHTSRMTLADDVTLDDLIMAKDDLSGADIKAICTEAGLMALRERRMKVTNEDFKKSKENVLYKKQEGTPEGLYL
# Chain of UniProt Q9BRP1 (Q9BRP1 whole entry, looked up): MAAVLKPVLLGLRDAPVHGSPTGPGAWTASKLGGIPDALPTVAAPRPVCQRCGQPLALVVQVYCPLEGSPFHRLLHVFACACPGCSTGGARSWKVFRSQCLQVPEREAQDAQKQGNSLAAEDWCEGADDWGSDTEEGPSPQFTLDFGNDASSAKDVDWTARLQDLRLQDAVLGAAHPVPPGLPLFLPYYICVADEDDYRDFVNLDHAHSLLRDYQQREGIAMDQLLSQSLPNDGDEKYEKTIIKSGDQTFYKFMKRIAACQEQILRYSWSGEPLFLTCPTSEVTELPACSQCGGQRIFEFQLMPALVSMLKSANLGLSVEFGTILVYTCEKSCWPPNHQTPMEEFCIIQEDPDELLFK
# Chain of UniProt P25788 (P25788 whole entry, looked up): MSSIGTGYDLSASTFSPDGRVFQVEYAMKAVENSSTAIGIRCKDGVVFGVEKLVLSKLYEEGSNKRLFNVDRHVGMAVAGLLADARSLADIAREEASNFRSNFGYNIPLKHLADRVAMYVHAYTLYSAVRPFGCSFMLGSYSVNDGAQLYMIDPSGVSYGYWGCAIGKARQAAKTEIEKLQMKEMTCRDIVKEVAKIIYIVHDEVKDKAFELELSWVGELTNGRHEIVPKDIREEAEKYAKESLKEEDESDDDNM
# Chain of UniProt Q53EL6 (Q53EL6 whole entry, looked up): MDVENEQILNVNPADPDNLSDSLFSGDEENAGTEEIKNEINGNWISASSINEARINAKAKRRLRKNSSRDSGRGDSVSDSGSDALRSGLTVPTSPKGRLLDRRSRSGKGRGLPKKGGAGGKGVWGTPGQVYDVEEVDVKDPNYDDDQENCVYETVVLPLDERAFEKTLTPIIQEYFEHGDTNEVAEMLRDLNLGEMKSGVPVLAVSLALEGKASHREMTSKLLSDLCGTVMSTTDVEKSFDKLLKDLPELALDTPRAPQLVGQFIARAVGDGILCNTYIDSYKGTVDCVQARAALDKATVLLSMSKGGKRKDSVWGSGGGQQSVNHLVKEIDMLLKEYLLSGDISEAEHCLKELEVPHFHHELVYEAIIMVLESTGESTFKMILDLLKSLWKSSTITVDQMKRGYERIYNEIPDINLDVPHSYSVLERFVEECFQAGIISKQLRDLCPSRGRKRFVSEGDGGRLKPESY
# Chain of UniProt Q15366 (Q15366 whole entry, looked up): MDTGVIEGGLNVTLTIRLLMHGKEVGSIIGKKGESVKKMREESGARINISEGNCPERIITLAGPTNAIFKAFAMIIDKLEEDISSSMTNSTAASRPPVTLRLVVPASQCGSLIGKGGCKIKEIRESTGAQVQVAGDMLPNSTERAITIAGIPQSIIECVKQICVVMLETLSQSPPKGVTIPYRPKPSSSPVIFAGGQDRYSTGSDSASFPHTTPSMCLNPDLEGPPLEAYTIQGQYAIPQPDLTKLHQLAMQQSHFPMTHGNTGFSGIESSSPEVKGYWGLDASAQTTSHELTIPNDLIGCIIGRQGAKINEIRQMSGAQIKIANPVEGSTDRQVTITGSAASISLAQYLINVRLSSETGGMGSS
# Chain of UniProt Q9BRX2 (Q9BRX2 whole entry, looked up): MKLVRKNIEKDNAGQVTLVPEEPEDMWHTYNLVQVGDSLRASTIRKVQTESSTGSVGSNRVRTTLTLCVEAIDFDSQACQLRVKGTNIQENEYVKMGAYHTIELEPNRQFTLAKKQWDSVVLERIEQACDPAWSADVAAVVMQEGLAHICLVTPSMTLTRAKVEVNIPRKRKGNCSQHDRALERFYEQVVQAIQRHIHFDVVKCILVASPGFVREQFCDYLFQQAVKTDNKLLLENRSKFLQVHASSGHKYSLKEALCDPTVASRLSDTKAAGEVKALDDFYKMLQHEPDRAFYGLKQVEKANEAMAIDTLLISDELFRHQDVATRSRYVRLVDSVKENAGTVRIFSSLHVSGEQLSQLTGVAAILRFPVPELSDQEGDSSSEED
# Chain of UniProt P62136 (P62136 whole entry, looked up): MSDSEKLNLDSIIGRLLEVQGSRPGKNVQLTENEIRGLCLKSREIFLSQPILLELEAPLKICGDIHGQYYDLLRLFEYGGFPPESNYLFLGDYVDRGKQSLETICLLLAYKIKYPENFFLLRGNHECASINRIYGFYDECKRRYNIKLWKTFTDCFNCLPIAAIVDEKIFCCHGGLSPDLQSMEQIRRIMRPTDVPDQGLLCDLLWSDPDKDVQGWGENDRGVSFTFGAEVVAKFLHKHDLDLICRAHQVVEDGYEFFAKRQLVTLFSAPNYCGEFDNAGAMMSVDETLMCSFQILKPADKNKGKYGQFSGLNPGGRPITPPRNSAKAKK
# Chain of UniProt Q9UBV8 (Q9UBV8 whole entry, looked up): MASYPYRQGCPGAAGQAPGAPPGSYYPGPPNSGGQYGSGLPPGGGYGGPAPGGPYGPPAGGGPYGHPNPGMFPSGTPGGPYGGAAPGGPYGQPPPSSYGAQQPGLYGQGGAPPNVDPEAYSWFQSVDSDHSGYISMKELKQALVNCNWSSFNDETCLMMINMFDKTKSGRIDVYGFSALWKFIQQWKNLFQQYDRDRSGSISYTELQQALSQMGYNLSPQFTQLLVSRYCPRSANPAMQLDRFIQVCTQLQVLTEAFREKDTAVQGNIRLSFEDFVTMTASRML
# Chain of UniProt Q15121 (Q15121 whole entry, looked up): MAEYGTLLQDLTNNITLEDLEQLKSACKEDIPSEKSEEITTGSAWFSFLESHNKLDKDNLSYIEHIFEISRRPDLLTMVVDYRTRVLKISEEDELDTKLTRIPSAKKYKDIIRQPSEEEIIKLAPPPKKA
row,Target,log2 fold change
1,PTEN isoform 2 (UniProt P60484),0.025
2,PRKAR2A (UniProt P13861),0.088
3,PSMA3 (UniProt H0YJ03),-0.059
4,PXK (UniProt Q7Z7A4),0.009
5,PTPN12 (UniProt Q05209),-0.041
6,PYGB (UniProt P11216),-0.156
7,PHC3 isoform 7 (UniProt Q8NDX5),-0.215
8,PELO (UniProt Q9BRX2),0.05
9,PYGL (UniProt P06737),-0.088
10,PIR (UniProt O00625),0.028
11,PURA (UniProt Q00577),0.176
12,PCK2 (UniProt Q16822),-0.057
13,PUF60 (UniProt Q9UHX1),-0.017
14,PPT2 isoform 3 (UniProt Q9UMR5),-0.04
15,PSMA3 (UniProt P25788),0.009
16,PPP2R5A (UniProt Q15172),0.001
17,PDCD2L (UniProt Q9BRP1),-0.012
18,PRKCA (UniProt P17252),-0.054
19,PIK3CD (UniProt O00329),-0.206
20,PAN2 (UniProt Q504Q3),-0.151

row,Target,log2 fold change
1,PDCD4 (UniProt Q53EL6),-0.002
2,PHAX (UniProt Q9H814),-0.005
3,PCF11 (UniProt O94913),-0.745 (active)
4,PLBD2 (UniProt Q8NHP8),-0.038
5,PPIL2 (UniProt Q13356),-0.027
6,PCBP2 isoform 3 (UniProt Q15366),0.009
7,PML (UniProt P29590),0.073
8,PGGT1B (UniProt P53609),-0.037
9,PSMC1 (UniProt P62191),0.006
10,PRKACA (UniProt P17612),0.007
11,PKN1 isoform 2 (UniProt Q16512),0.014
12,POMK (UniProt Q9H5K3),-0.293 (active)
13,PEA15 isoform 2 (UniProt Q15121),0.009
14,PRKAB2 (UniProt O43741),-0.12
15,PSMC6 (UniProt P62333),0.01
16,PEF1 (UniProt Q9UBV8),0.023
17,PPP6R1 (UniProt Q9UPN7),0.033
18,PPP1CA (UniProt P62136),0.037
19,PISD (UniProt Q9UG56),-0.009
